High-throughput results deposited in PubChem by National Center for Advancing Translational Sciences (NCATS).
This is a sample that favours compounds with a hit; in the whole collection about 4% have one here.
D1 ag = agonists of human D1 dopamine receptor; AID 504660; activation, % at 2 µM; P21728; actives 1% (n = 360,000); HEK293 T-REx D1 cells, calcium flux, agonist mode; also: 0% is about no effect
Target sequence (P21728 whole entry, looked up): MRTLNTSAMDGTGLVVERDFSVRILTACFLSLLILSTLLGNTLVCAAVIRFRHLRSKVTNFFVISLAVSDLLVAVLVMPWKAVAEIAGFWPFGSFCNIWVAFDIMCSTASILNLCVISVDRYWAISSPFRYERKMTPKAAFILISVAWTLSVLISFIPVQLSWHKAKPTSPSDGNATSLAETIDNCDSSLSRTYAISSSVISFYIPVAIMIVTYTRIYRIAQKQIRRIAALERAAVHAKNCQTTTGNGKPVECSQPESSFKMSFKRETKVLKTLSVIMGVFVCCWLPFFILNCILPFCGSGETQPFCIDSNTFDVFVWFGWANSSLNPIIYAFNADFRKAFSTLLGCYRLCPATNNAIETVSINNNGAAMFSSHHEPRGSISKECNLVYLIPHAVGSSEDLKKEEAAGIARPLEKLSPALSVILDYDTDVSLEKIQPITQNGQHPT
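Tetracycline-induced HEK293 TREx D1 cells, force-coupled to calcium signalling, were dye-loaded with a no-wash calcium kit. Compound was pin-added after a 10 s baseline. Fluorescence was read kinetically at 1 cycle/s for 180 s, with calcium rises flagged as agonism.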
D1 antagonist = antagonists of human D1 dopamine receptor; P21728; HEK293 TREx D1 cells, calcium flux, dopamine EC80; hits give low values; activity change, negative = inhibition, % at 10 µM; actives 3.2% (n = 360,000); in the data active = activity change below about -30%; also: % is scaled to controls: 0 for no effect and ±100 for the full control effect
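Antagonism measured as reduced calcium response to an EC80 dopamine addition following 180 s compound pre-read; cells were inducible HEK293 Trex D1 plated overnight at 30 C, read kinetically at 1 cycle/sec.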
Glioma ERSR ind = inducers of ER stress response in human glioma cells. actives 0.02% (n = 420,000). Potency, µM, for inactives: at the top dose activation, usual class: activators. U87-MG GRP78 promoter luciferase reporter, 16 h. AID 602332; active = well fitted activation curve with a large enough effect; also: potency is read from the fitted curve at half-maximal effect; series mostly up to about 76 µM; % of control where 0% means no effect; nearly all actives have a fitted effect of over 35% in size
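Stably transfected U87-MG human glioma cells carrying a GRP78-based luminescent sensor were seeded at 1000 cells/well, pin-dosed with compounds and incubated 16 h. Luciferase reagent was then added, and end-point luminescence was read after 10 min at room temperature.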
TRHR ag = agonists of human TRH receptor; P34981; TRHR cells, calcium flux fluo-8, FDSS agonist mode; activation, % at 2 µM; actives 0.18% (n = 360,000); AID 493084; also: 0% is about no effect
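TRHR-expressing cells loaded with fluo-8 calcium dye; 23 nL library compound pin-transferred, kinetic FDSS fluorescence (Ex 480/Em 530) recorded about 180 s for agonist-induced calcium release, before a 10 nM TRH EC20 addition for potentiator mode.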
D1 potentiator = human D1 dopamine receptor positive modulation. P21728. HEK293 TREx D1 cells, calcium flux, dopamine EC20 potentiation. potentiation, % at 10 µM. actives 0.036% (n = 360,000); in the data active = potentiation above about 30%; also: 0% is about no effect
TRHR PAM = allosteric enhancers of human TRH receptor | AID 493056 | actives 0.66% (n = 360,000) | TRHR cells, fluo-8 calcium fluorescence, EC20 TRH enhancement | enhancement, % at 2 µM | P34981; in the data active = enhancement above about 30%; also: 0% is about no effect
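TRHR-expressing cells loaded with fluo-8 calcium dye were read kinetically (ex 480/em 530) during compound addition, then stimulated with an EC20 of TRH (10 nM final). Enhancement of the Gq-mediated intracellular calcium response was scored.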
Numbers without * were called inactive; x = no result given; ! = not active in a repeat. Rule as the data show it, unless noted: active = activation above about 30%; inactive = the rest.

SMILES | D1 ag | D1 antagonist | Glioma ERSR ind | TRHR ag | D1 potentiator | TRHR PAM
Cc1ccc(NS(=O)(=O)c2cccc(C(=O)NCCCn3ccnc3)c2)cc1 | 2.1 | -3.6 | -1.7% | -1.3 | 0.9 | 28.0
CN1CCN(/N=C/c2nc(-c3ccc(Cl)cc3)n3ccccc23)CC1 | 12.4 | -61.4* | 4.6% | -0.2 | -6.7 | 4.8
Cc1cc(C)n(-c2ccc(C(=O)Nc3cc(S(=O)(=O)N(C)C)ccc3Cl)cc2)n1 | 3.7 | -30.3* | -4.9% | -1.5 | -5.5 | 9.3
O=C(CN1CCC(n2nnc3cc(F)ccc32)CC1)NC1CCCCC1 | 0.7 | 1.9 | -2.1% | -0.5 | -3.6 | 1.4
COc1ccc(CCNC(=O)c2cc3c(-c4ccc(OC)c(OC)c4)nn(C)c3s2)cc1OC | 0.3 | 1.0 | -3.3% | -0.7 | 5.2 | 1.6
CCN(CC)c1ccc(/C=c2\sc3nnc(-c4ccccc4Cl)n3c2=O)cc1 | 59.0* | -8.2 | -5.5% | 17.2 | -4.5 | 2.7
Cc1cccc(-n2ncc3c2CCCC3NC(=O)c2ccncc2)c1C (configuration not stated) | x | x | -2.7% | x | x | x
Brc1ccc(CNc2ccc3ncccc3c2)cc1 | 14.3 | -40.5* | 4.2% | -1.8 | -6.6 | 1.9
OCCCc1nc2n(n1)C(c1cccs1)C=C(c1ccccc1)N2 (configuration not stated) | 34.3* | 1.0 | x | 40.9* | x | -2.3
CCn1cc(C(=O)N[C@@H](CCSC)C(=O)NCCCO)c(=O)c2cc3c(cc21)OCO3 | 2.2 | -15.7 | -12.4% | 0.6 | -7.8 | -3.6
FC(F)(F)c1cccc(NCc2n[nH]c(=S)n2C2CCCCC2)c1 | 2.8 | -9.2 | -3.8% | -0.2 | -3.2 | 3.8
CCc1ccc(Cn2nnc(C(=O)Nc3ccc(OC)cc3OC)c2N)cc1 | 33.4* | 13.8 | -0.6% | 5.2 | x | 7.0
CCO[C@H]1OC(C(=O)NC2CC2)=C[C@@H](c2ccc3c(c2)OCO3)[C@@H]1CCCO | -3.2 | -6.9 | -5.4% | -0.4 | -1.3 | -0.3
O=C(NC1CCCCCC1)c1cc2n(n1)C(C(F)(F)F)CC(c1ccco1)N2 (configuration not stated) | 4.8 | 14.2 | -1.9% | 4.3 | -2.7 | -5.6
CC(=O)N1CCN(CCN=CC2=C(O)CC(c3cccs3)CC2=O)CC1 (configuration not stated) | 3.0 | 12.5 | -5.4% | 0.9 | 2.3 | 0.3
CN(C(=O)c1cccc(NC(=O)Cc2ccc(NC(=O)C3CCCN(C(=O)C4CCCCC4)C3)cc2)c1)C1CC1 (configuration not stated) | x | x | -2.1% | x | x | x
COC(=O)c1nc[nH]c1C(=O)OC | 1.8 | -7.8 | -2.9% | -0.5 | -0.2 | 1.5
O=C(CSc1nccc(-c2cccs2)n1)Nc1ccc(F)c(Cl)c1 | 2.4 | -39.0* | -3.1% | 0.4 | -7.0 | -5.9
CCN(CC)c1ccc(/C=c2/sc3nnc(-c4ccccc4C)n3c2=O)cc1 | 31.2* | -25.0 | 0.2% | 6.5 | -4.5 | 1.3
NS(=O)(=O)c1cccc(NC(=O)COc2ccc([N+](=O)[O-])cc2)c1 | -0.6 | -0.6 | -2.2% | 0.3 | 1.7 | 33.3*
CCCOP(=O)(OCCC)C(Nc1ccc(C(C)C)cc1)c1ccc([N+](=O)[O-])cc1 (configuration not stated) | 7.2 | -33.0* | -2.5% | 1.6 | -8.1 | 1.2
COc1ccc(NC(=O)CSc2nc(-c3ccc(C)cc3)cc(C(F)(F)F)c2C#N)cc1 | 4.6 | -41.2* | -4.0% | 1.3 | -6.5 | 1.7
CC1CCN(CC(O)COc2ccc(F)cc2)CC1 (configuration not stated) | 2.2 | -49.4* | -3.5% | 0.5 | x | -5.8
O=C(NCc1ccc(Cl)cc1)c1cccc(NC(=O)c2ccccc2)c1 | 2.6 | -34.4* | -2.6% | -0.1 | -4.5 | -8.9
CCN(CC)c1cc(C)c2cc(NC(=O)c3ccc(Br)o3)ccc2n1 | -0.4 | -55.1* | 0.4% | -0.7 | -3.4 | 0.5
SMILES | D1 ag | D1 antagonist | Glioma ERSR ind | TRHR ag | D1 potentiator | TRHR PAM
O=C(c1ccccc1)N1CCN(C(=S)NCCc2ccccc2)CC1 | 3.3 | 10.8 | 1.1% | 0.8 | 3.9 | -1.1
CCCCN(C)CCNC(=O)Cn1ncc2c3ccccc3n(CCC)c2c1=O | 0.1 | -0.4 | -2.5% | 0.3 | 5.8 | 31.2*
CCCOc1ccc(N2C(=O)CC(N3CCN(C(=O)c4ccco4)CC3)C2=O)cc1 (configuration not stated) | 2.4 | -2.4 | -1.9% | 0.2 | -0.6 | -0.4
CS(=O)(=O)Nc1nnc(SCC(=O)Nc2cccc([N+](=O)[O-])c2)s1 | 1.8 | -78.6* | -3.5% | -1.0 | -3.8 | 1.0
CC(C)N1CCc2c(sc(NC(=O)c3cc(-c4cccs4)nc4ccccc34)c2C(N)=O)C1 | 83.4* | -0.4 | -12.7% | 26.9 | -3.7 | 9.9
CCCCNC(=O)/C=C/c1ccc(OC)c(Br)c1 | 0.1 | -30.5* | 2.3% | -1.3 | -11.8 | -4.0
CN1CCN(c2cc(N3CCc4ccccc4C3)c(F)cc2[N+](=O)[O-])CC1 | 8.1 | -54.0* | -2.6% | 1.5 | -16.9 | 7.1
CCOC(=O)CNC(=O)CNC(=O)c1ccc(OC(C)C)cc1 | 1.9 | 4.8 | 4.2% | 0.5 | -0.9 | -0.3
COc1cc(C(=O)NC2CC(C)(C)NC(C)(C)C2)cc(OC)c1OC | 1.5 | 1.8 | 0.1% | 1.0 | -1.6 | -4.4
Cc1nc([N+](=O)[O-])cn1Cc1cccc([N+](=O)[O-])c1 | 3.2 | -31.3* | -2.3% | 1.1 | -6.4 | 1.8
COc1ccc(C(=O)CC(Nc2ccc([N+](=O)[O-])cc2)c2ccc(Cl)cc2)cc1 (configuration not stated) | 1.0 | -27.4 | -0.7% | 1.7 | -6.6 | -7.9
CCOc1ccc(OCCNCc2ccc(OC(C)C(=O)N(C)C)c(OCC)c2)cc1 (configuration not stated) | 56.5* | 10.4 | -4.0% | -0.2 | -1.6 | 12.2
C[C@H](NC(=O)c1ncn2c1C(=O)NC[C@@H]2C)C(=O)OC(C)(C)C | x | x | -3.8% | x | x | x
O=C(CSc1n[nH]c(=O)n1C1CC1)Nc1ccccc1 | 1.5 | -6.8 | -3.6% | 0.1 | -5.0 | 1.8
Cc1ccc(Nc2ncccc2C(=O)NCc2cccs2)c(C)c1 | x | x | 1.6% | x | x | x
CCOC(=O)c1cc(-c2ccc(C)cc2)n(CC(=O)NCc2ccco2)c1C | 3.1 | -0.1 | -6.0% | 0.5 | 0.5 | 3.0
COc1ccc(CNC(=O)CN2C(=O)CSc3ccc(S(=O)(=O)N4CCOCC4)cc32)cc1 | 0.0 | -12.5 | -1.9% | 0.0 | -1.6 | 3.2
Cc1ccc(C(=O)C(C)OC(=O)CCS(=O)(=O)c2ccc(C)cc2)cc1 (configuration not stated) | 12.5 | 0.0 | 4.2% | 0.0 | x | -2.9
